Assay results published in PubChem BioAssay AID743262 (National Center for Advancing Translational Sciences (NCATS), 2014).
The whole screen tested about 1,300 compounds, of which about 25 (2%) were called active. About 9% were inconclusive and are not listed. This excerpt belongs to a sample that is enriched for actives. A number with no mark means an inactive call. The call rests on the fitted dose curve; in most records, active means well fitted activation curve with a large enough effect; inconclusive means small, poorly fitted or top-dose-only effect; inactive means flat fitted curve, though single readings scatter.

What follows are compounds tested against Glucagon-like peptide 1 receptor (Homo sapiens) (UniProt P43220) (assay: qHTS of GLP-1 Receptor Agonists: Hit Validation). Settings: HEK293 GLP-1R, cAMP-response luciferase, 4-6 h; series mostly up to 46.1 µM; activation: at the top concentration.
Glucagon-like peptide 1 receptor (Homo sapiens), sequence (P43220 whole entry, looked up): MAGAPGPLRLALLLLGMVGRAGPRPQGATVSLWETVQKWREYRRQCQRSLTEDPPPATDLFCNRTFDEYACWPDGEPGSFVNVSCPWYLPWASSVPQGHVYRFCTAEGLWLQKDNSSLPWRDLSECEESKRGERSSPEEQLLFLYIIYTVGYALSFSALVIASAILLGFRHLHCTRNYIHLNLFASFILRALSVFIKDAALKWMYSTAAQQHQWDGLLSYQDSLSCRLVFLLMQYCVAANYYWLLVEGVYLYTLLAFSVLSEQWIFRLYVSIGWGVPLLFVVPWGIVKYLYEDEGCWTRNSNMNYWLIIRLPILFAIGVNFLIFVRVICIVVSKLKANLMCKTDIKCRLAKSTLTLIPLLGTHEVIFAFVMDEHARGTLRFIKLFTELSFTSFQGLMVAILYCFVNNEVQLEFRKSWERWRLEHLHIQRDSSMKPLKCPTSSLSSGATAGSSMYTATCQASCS
In short: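 Stably transfected HEK293 cells co-expressing GLP-1R and a cAMP-responsive luciferase reporter, plated 12 h before compound. Compound exposure 4-6 hr at 37 deg C, 5% CO2; luciferase luminescence read after 12 min detection at RT.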
Potency means the concentration at half of the fitted maximal effect.
Wherever activation is given: % of control where 0% means no effect.

Compound | activation [%] | Potency
CCN1CCN(c2nc3sc4c(c3c3ncnn23)CC(C)CC4)CC1 (stereo unspecified) | 5.78 | –
COc1cc(SC)ccc1C(=O)Nc1ccccc1 | 2.97 | –
COc1ccc(-c2cc(=O)[nH]c(NCc3ccccc3)n2)cc1 | 6.89 | –
N#Cc1c(-c2ccc(F)cc2)noc1N | -0.686 | –
Cc1nc(N2CCOCC2)c2cc(-c3ccccc3)sc2n1 | – | 8.2 µM (active)
COc1ccc(F)cc1-c1cc(NC(C)=O)c2ncc(-c3cc(OC)c(OC)c(OC)c3)n2c1 | 6.2 | –
COc1ccc(C(=O)Cc2ccccc2)cc1OC | 1.93 | –
CCC(=O)Nc1sc2c(c1C#N)CCCCC2 | 0.438 | –
Nc1nc2sc3c(c2c(=O)s1)CCCC3 | 19.1 | –
Cc1cc(C)nc(N2CCCC(C(=O)Nc3ccc4nc(C)c(C)nc4c3)C2)n1 (stereo unspecified) | 2.27 | –
C/C(=N\Nc1nc2ccccc2[nH]1)c1ccc(C)o1 | -0.323 | –
Clc1ccccc1Nc1nc(NCC2CC2)nc2ccsc12 | 4.99 | –
C=CCOc1nc2c(c(=O)n(C)c(=O)n2C)n1Cc1ccccc1Cl | 4.97 | –
O=C(Nc1ccccc1)OCc1cc(-c2ccccc2Cl)on1 | 4.56 | –
Cc1cccc(-c2nnc3sc(-c4ccccc4C)nn23)c1 | 21 | –
COc1ccc(CSc2nnnn2-c2ccccc2)cc1 | 0.383 | –
COCc1cc(C)nc2sc(C(=O)OC(C)C)c(N)c12 | 6.32 | –
COc1ccc(-c2cc(NC=O)c3ncc(-c4ccc(OC)c(OC)c4)n3c2)c(OC)c1 | – | 2.59 µM (active)
O=C(NCc1cccs1)c1cccc2c(-c3cccnc3)coc12 | – | 9.2 µM (active)
COc1cccc(/C=C/C(=O)Nc2ccc(N3CCOCC3)cc2)c1OC | 0.215 | –
COc1cc2c(cc1OC)CN(C(=O)c1ccc(S(=O)(=O)N(C)c3ccccc3)cc1)CC2 | 16.1 | –

Compound | activation [%] | Potency
O=c1[nH]n(CC2COC3(CCCCC3)O2)c(=O)c2ccccc12 (stereo unspecified) | 5.01 | –
Cc1c(C(=O)N(C)C(C)c2ccccn2)oc2c(F)cccc12 (stereo unspecified) | 2.69 | –
CCOC(=O)c1sc(NC(=O)C2=COCCO2)c(C#N)c1C | 1.43 | –
CCc1cc(=O)oc2c3c(cc(OCC(=O)Nc4cccnc4)c12)OC(C)(C)CC3 | 9.92 | –
CCOC(=O)C1(C)CCCN(C(=O)c2cc(C)oc2C)C1 (stereo unspecified) | -0.718 | –
CN(C)c1ccc(N=Nc2ccccc2C(=O)OCC(=O)Nc2ccccc2C(F)(F)F)cc1 | 4.63 | –
CC(C)Cn1cnc2c(SCc3ccccc3F)nc(N)nc21 | 5.83 | –
CCOC(=O)c1sc(NC(=O)/C=C/c2cnn(CC)c2C)c(C(=O)OCC)c1C | 4.5 | –
COc1ccccc1N1CCN(C(=O)/C=C/c2ccco2)CC1 | 2.92 | –
O=C(NC1CCCCCC1)C(=O)NC1CC1 | -0.58 | –
CC(=O)c1cccc(N2C(=O)C3C4CCC(C4=C(C)C)C3C2=O)c1 (stereo unspecified) | -0.946 | –
CC(=O)NC1(c2ccccc2)CCN(c2cc(C)nc(-c3ccccc3)n2)CC1 | 14.2 | –
Cc1ccc(C)c(S(=O)(=O)Nc2cc3c4c(c2)CCC(=O)N4CCC3)c1 | 4.82 | –
CCOC(=O)c1cnc2c(c(C)nn2CC)c1NC1CC1 | 13.8 | –
CCN(CC)c1nc(OC)nc(-n2nnc(C(C)=O)c2C)n1 | 0.606 | –
CC1CN(c2nc(N(C)c3ccccc3)nc(N)c2[N+](=O)[O-])CC(C)O1 (stereo unspecified) | 4.07 | –
C=CCOc1ccc(CNc2nccs2)cc1OCC | 0.231 | –
OC1CCCN(c2c3c(nc4cc(-c5cccc(F)c5)nn24)CCCC3)C1 (stereo unspecified) | 14.6 | –
COc1ccc(-c2nc(C#N)c(NC(C)c3ccccc3)o2)cc1OC (stereo unspecified) | 24.4 | –
COc1ccc(C2=Nn3c(nnc3-c3ccccc3Cl)SC2)cc1OC1CCOC1 (stereo unspecified) | – | 13 µM (active)
